Source: PubChem (The Scripps Research Institute Molecular Screening Center)
In the library only some 2.3% were active in any assay of this set; here they are far more common.
M1 PAM parental – counter-screen for M1 PAMs: effect in parental CHO-K1 cells; ATP EC20, Fluo-8 calcium fluorescence; 0% at ATP EC20, 100% at ATP max; activation, % at 3 µM; 0.02% of 360,000 active;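 active = activation above the run cutoff, the mean activation of all test compounds plus 3 SD, cut at about 40% in these data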;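 also: peak over basal fluorescence ratio in a 140 s read after ATP addition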
M1 PAM – positive allosteric modulators of human M1 muscarinic receptor; P11229; CHO-K1 hM1, Fluo-8 calcium fluorescence, ACh EC20; 0% = ACh EC20, 100% = maximal ACh; activation, % at 3 µM; 0.088% of 360,000 active; in the data active = activation above about 19%, passing the limit was not always enough
Target sequence (P11229 whole entry, looked up): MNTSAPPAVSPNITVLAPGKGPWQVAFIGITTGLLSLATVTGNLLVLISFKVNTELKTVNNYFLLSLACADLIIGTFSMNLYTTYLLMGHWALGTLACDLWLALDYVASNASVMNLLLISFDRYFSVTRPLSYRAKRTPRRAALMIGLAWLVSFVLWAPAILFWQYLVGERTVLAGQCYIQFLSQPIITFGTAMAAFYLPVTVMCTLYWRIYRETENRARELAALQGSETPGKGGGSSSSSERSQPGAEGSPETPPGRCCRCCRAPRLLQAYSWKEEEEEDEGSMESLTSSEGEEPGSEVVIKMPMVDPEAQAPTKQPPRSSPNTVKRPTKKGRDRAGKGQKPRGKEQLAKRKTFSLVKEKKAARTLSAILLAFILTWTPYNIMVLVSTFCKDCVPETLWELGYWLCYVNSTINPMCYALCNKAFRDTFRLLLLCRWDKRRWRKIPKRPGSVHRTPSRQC
M1 ag parental – nonselective activator or artifact in parental CHO-K1 cells | AID 602248 | Fluo-8 calcium fluorescence; scaled to maximal ATP response, vehicle zero | 0.48% of 360,000 active | activation, % at 3 µM; in the data active = activation above about 15%;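 also: untransfected CHO-K1 host cells lacking M1 receptor as counterscreen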
CHO-K1 Ca antag – counter-screen for M1 antagonists: effect in parental CHO-K1 cells; 0.6% of 360,000 active; inhibition, % at 3 µM; ATP-induced calcium, Fluo-8 fluorescence;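 active = inhibition above a per-plate cutoff, the plate's mean sample inhibition plus 3 SD, cut at about 24% in these data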;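 also: 0% = DMSO plus EC80 ATP and 100% = DMSO alone without ATP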
M1 ag – agonists of human M1 muscarinic receptor; P11229; CHO-K1 hM1, Fluo-8 calcium fluorescence, agonist mode; 0% DMSO, 100% acetylcholine EC100; activation, % at 3 µM; 0.33% of 360,000 active; AID 588814;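 active = activation above the run's mean compound activation plus 3 SD, cut at about 16% in these data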;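 also: peak over basal fluorescence ratio within a 140 s kinetic read after compound addition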
M1 antag – human CHRM1 antagonism; CHO-K1 hM1, Fluo-8 calcium fluorescence, ACh EC80 antagonist; inhibition, % at 3 µM; 1.3% of 360,000 active;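 active = percent inhibition above its own plate's cutoff, namely the mean of that plate's compound wells plus 3 SD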;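 also: peak over basal fluorescence ratio during 140 s after agonist addition; 0% = ACh EC80 plus DMSO and 100% = DMSO alone without agonist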
Starred values were filed as active, the others as inactive.

O=C(NC(c1ccc(-c2ccccc2)cc1)c1cnccn1)C1CCN(Cc2cccs2)CC1 (centres undefined) was read as M1 PAM parental -4.9, M1 PAM -2.6, M1 ag parental 1.8, CHO-K1 Ca antag 23.8*, M1 ag -4.9 and M1 antag 11.6.
For CCSC1=NSC2=NC(=O)/C(=C\c3coc4ccccc4c3=O)C(=N)N12 the results were M1 PAM parental -13.6, M1 PAM -26.9, M1 ag parental 58.6*, CHO-K1 Ca antag 48.3*, M1 ag 87.1* and M1 antag 61.0*.
For Cc1nnc(SCC(=O)Nc2ccc(S(=O)(=O)N3CCCC3)cc2)n1N the results were M1 PAM parental 0.8, M1 PAM -20.6, M1 ag parental 0.3, CHO-K1 Ca antag -1.7, M1 ag -3.4 and M1 antag 54.1*.
Screening CC1(c2ccccc2)C(C#N)C(=O)NC(=O)C1C#N (centres undefined) returned M1 PAM parental 2.4, M1 PAM -2.5, M1 ag parental 0.2, CHO-K1 Ca antag -7.3, M1 ag -3.2 and M1 antag 1.9.
For COc1cccc(-n2cnc3c(sc4nc(N5CCOCC5)c5c(c43)CCCC5)c2=O)c1 the results were M1 PAM parental 6.7, M1 PAM 4.1, M1 ag parental 2.3, CHO-K1 Ca antag -7.7, M1 ag -3.3 and M1 antag 17.2.
CC(=O)Nc1ccc(NC(=O)C2CCCN2S(=O)(=O)c2cccc3nsnc23)cc1 (centres undefined) was read as M1 PAM parental 4.8, M1 PAM 9.3, M1 ag parental 18.8*, CHO-K1 Ca antag 2.1, M1 ag -2.3 and M1 antag -5.3.
Screening CCOC(=O)C1CCCN(c2cc(=O)n(Cc3ccc(F)cc3)c(=O)[nH]2)C1 (centres undefined) returned M1 PAM parental 1.7, M1 PAM -8.6, M1 ag parental 0.4, CHO-K1 Ca antag -0.6, M1 ag 22.5* and M1 antag 0.7.
`CCCCNc1ccc2c3c(cccc13)C(=O)N(CCCC)C2=O` gave M1 PAM parental -23.2, M1 PAM -26.9, M1 ag parental 348.0*, CHO-K1 Ca antag 92.6*, M1 ag 295.9* and M1 antag 90.3*.
Screening Clc1cccc(-c2ccc3nccn3c2)c1Cl returned M1 PAM parental -8.5, M1 PAM 1.0, M1 ag parental 1.2, CHO-K1 Ca antag 9.7, M1 ag -6.6 and M1 antag -13.1.
CCOC(=O)C1=CCN(S(=O)(=O)c2cccc(Cl)c2)C1c1cccc(C)c1 (centres undefined) was read as M1 PAM parental 14.1, M1 PAM -3.4, M1 ag parental 0.9, CHO-K1 Ca antag 14.2, M1 ag -8.3 and M1 antag 6.5.
For CCN(CC1CCCN(CCc2cccc(F)c2)C1)C(=O)c1ccoc1C (centres undefined) the results were M1 PAM parental 13.8, M1 PAM -10.8, M1 ag parental -0.6, CHO-K1 Ca antag -5.6, M1 ag -9.1 and M1 antag 9.2.
COCCN1CCC(CNCc2cn(-c3cc(C)ccc3C)nc2-c2ccccc2)C1 (centres undefined) was read as M1 PAM parental -1.9, M1 PAM 3.3, M1 ag parental -0.4, CHO-K1 Ca antag 26.1*, M1 ag -11.8 and M1 antag -5.6.
`COCCn1c(SCC(=O)Nc2ccc(F)cc2)nc2c(c1=O)SCC2` gave M1 PAM parental -15.9, M1 PAM 14.7, M1 ag parental -0.1, CHO-K1 Ca antag 10.7, M1 ag -0.5 and M1 antag -20.5.
`COc1cccc2sc3ccc(C#CC4(O)CCCCC4)cc3c(=O)c12` gave M1 PAM parental 7.3, M1 PAM -12.6, M1 ag parental 4.8, CHO-K1 Ca antag -15.6, M1 ag -7.1 and M1 antag 41.3*.
`CN1C(=O)/C(=C/c2ccc(OCc3ccc(F)cc3)cc2)N(C)C1=S` gave M1 PAM parental 19.1, M1 PAM 6.9, M1 ag parental 0.9, CHO-K1 Ca antag -11.7, M1 ag -2.5 and M1 antag -12.6.
Screening NS(=O)(=O)c1ccc(NC(=O)Nc2ccc(Cl)cc2)cc1 returned M1 PAM parental -9.8, M1 PAM -7.3, M1 ag parental 1.2, CHO-K1 Ca antag 27.8*, M1 ag -1.5 and M1 antag 10.9.
For Cc1cccc(C)c1Nc1nc2ccccc2o1 the results were M1 PAM parental -6.1, M1 PAM -7.4, M1 ag parental -0.2, CHO-K1 Ca antag 25.1*, M1 ag -3.9 and M1 antag 8.8.
For Cc1sc2ncnc(NCC(c3ccccc3)N(C)C)c2c1C (centres undefined) the results were M1 PAM parental -17.1, M1 PAM -31.0, M1 ag parental 4.3, CHO-K1 Ca antag 6.7, M1 ag -10.6 and M1 antag 57.4*.
COc1cc(C(=O)N2CCN(c3cccc(C(F)(F)F)c3)CC2)ccc1OCC(=O)N1CCOCC1 was read as M1 PAM parental -9.5, M1 PAM -6.6, M1 ag parental 2.1, CHO-K1 Ca antag -5.8, M1 ag -3.7 and M1 antag 11.5.
`CC(OC(=O)CNC(=O)c1ccc(Br)cc1)C(=O)NC1CCCCC1C` (centres undefined) gave M1 PAM parental 9.0, M1 PAM 8.9, M1 ag parental 2.8, CHO-K1 Ca antag -2.7, M1 ag 0.6 and M1 antag -11.9.
For Cc1cccc(OC(C)C(=O)N2CCN(Cc3ccc4c(c3)OCO4)CC2)c1 (centres undefined) the results were M1 PAM parental -18.4, M1 PAM 10.7, M1 ag parental 1.1, CHO-K1 Ca antag 9.7, M1 ag -1.6 and M1 antag -6.9.
`O=C(CN1CCOCC1)NN=C(c1ccccc1)c1ccccc1` gave M1 PAM parental 24.1, M1 PAM 9.6, M1 ag parental 0.7, CHO-K1 Ca antag -15.9, M1 ag -4.1 and M1 antag -4.3.
Screening COCCC(=O)N1CCC(Oc2ccc(C(=O)NCCC3=CCCCC3)cc2)CC1 returned M1 PAM parental -0.8, M1 PAM 0.2, M1 ag parental 3.4, CHO-K1 Ca antag -26.3, M1 ag -0.4 and M1 antag 6.8.
Screening O=C(C[C@@H]1C/C=C\CCC(=O)O[C@H](c2ccccc2)CNC1=O)N[C@H](CO)Cc1ccccc1 returned M1 PAM parental 19.3, M1 PAM 5.7, M1 ag parental 6.2, CHO-K1 Ca antag -17.1, M1 ag 17.9* and M1 antag 2.8.
For O=C(NCc1ccc(Cl)cc1)c1ccc(CNc2c(N3CCCC3)c(=O)c2=O)cc1 the results were M1 PAM parental 11.5, M1 PAM -3.6, M1 ag parental 1.0, CHO-K1 Ca antag -6.3, M1 ag -4.3 and M1 antag 8.6.
For CCn1c(CNc2ccc(F)cc2)nnc1SCCN1CCCCC1 the results were M1 PAM parental 5.5, M1 PAM -7.4, M1 ag parental 0.2, CHO-K1 Ca antag 0.5, M1 ag -2.6 and M1 antag 14.1.
For CN(C(=O)COC(=O)c1n[nH]c2ccccc12)C1CCS(=O)(=O)C1 (centres undefined) the results were M1 PAM parental 9.6, M1 PAM 1.3, M1 ag parental -0.2, CHO-K1 Ca antag -12.1, M1 ag -5.4 and M1 antag -8.3.
